Compounds with a hit are over-represented: about 1.7% of the library has one in this group of screens.
HEK293 tox: cytotoxicity counter-screen for GLP-1 receptor inverse agonists; HEK293 cAMP-luciferase reporter cells, luminescence, 24 h; Potency, µM (highest dose often 38.3 µM), most hits filed as inhibitors; 410,000 tested, 0.13% active;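 further: loss of luciferase light is scored as toxicity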
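Luminescence readout: signal drop marks cytotoxicity. Plated cells grew 12 h at 37 °C, 5% CO2, received 23 nL compound for 24 h, then got luciferase reagent, read after 12 min at RT.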
PTHR1 agonist: PTHR1 (human) receptor agonism; Potency, µM (doses to about 115 µM), most hits filed as activators; Q03431; HEK293 GP2 PTHR1 cells, GloSensor cAMP luminescence, 1 h; 410,000 tested, 0.075% active; AID 743266; further: nearly all actives have a fitted effect of over 55% in size
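HEK-293-derived GP2 cells expressing PTHR1 and a GloSensor cAMP reporter, 3,000/well, plated overnight, given luciferin plus IBMX (each 0.5 mM as added) for 1 h at 37 °C, then compound for 1 h at 37 °C. Luminescence was read after 15 min at room temperature.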
GLP1R ag: activates the human GLP-1 receptor; P43220; HEK293 GLP-1R CRE-luciferase, luminescence, 4-6 h; cells express a hypersensitive GLP-1R form; Potency, µM (doses to about 45.6 µM), usual class: activators; 380,000 tested, 0.007% active; AID 624172
Target sequence (P43220 whole entry, looked up): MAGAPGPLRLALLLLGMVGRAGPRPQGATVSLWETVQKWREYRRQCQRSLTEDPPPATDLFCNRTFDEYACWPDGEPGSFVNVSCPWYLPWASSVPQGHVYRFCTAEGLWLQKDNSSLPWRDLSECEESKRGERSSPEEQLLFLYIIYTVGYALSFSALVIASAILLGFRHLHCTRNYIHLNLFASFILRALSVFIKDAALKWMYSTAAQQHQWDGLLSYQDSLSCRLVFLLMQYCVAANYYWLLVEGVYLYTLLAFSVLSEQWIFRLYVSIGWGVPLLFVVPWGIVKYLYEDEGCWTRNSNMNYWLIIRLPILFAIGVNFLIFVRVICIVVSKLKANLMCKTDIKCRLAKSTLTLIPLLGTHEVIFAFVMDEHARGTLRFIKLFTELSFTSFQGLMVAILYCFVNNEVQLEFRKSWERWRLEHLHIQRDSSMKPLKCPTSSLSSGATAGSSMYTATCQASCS
GLP-1R inv ag: GLP-1 receptor (human) inverse agonism; P43220; HEK293 GLP-1R CRE-luciferase, luminescence, 24 h; GLP-1R form is constitutively active; Potency, µM (highest dose often 38.3 µM), most hits filed as inhibitors; 410,000 tested, 1.6% active; AID 624417; further: nearly all actives have a fitted effect of over 55% in size
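Inverse agonists were sought by their lowering of basal cAMP reporter luciferase output in HEK293 cells stably carrying constitutively active human GLP-1R, after 24 h compound treatment.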
Large screens that a line does not name were inactive. The call rests on the fitted dose curve; in most records, active means well fitted curve in the direction sought with a large enough effect; inconclusive means small, poorly fitted or top-dose-only effect, or another doubt; inactive means no such curve, though single readings can be large; an effect the other way counts as inactive or inconclusive.

CN1CCN(C(=O)COc2ccc(-c3nc4ccccc4s3)cc2)CC1	GLP-1R inv ag 6.31µM
CCOC(=O)C1CCCN(Cc2ccc(-c3ccccc3)cc2)C1 (stereo unspecified)	GLP-1R inv ag inconclusive
ClC[C@H]1CO1 (tested in a mixture with another compound)	none (no result: HEK293 tox, PTHR1 agonist, GLP-1R inv ag)
C[C@@H]1CCCCO[C@@H](CN(C)CC2CCCCC2)[C@@H](C)CN([C@H](C)CO)C(=O)c2cc(NS(=O)(=O)c3ccc(Cl)cc3)ccc2O1	HEK293 tox inconclusive, GLP-1R inv ag 10µM
CCN(Cc1ccccc1)S(=O)(=O)c1ccc(C(=O)N(CCCN(C)C)c2nc3cc4c(cc3s2)OCCO4)cc1	HEK293 tox inconclusive, GLP-1R inv ag 13µM
CN1CCN(C(=O)COc2ccc3ccccc3c2)CC1	none
Clc1ccc(-c2cn3nc4c(nc3n2)CCCC4)cc1	GLP-1R inv ag 6.31µM
COc1ccc(S(=O)(=O)N(CC(=O)NCc2ccccc2OC)c2ccc(C)cc2)cc1	GLP-1R inv ag 3.16µM (no result: GLP1R ag)
CCN1/C(=C/C(C)=C/c2sc3ccccc3[n+]2CC)Sc2ccccc21	HEK293 tox 12.6µM, GLP-1R inv ag inconclusive
CN(C(=O)CNC(=O)OCc1ccccc1)c1ccc(Br)cc1C(=O)c1ccccc1Cl	HEK293 tox inconclusive, GLP-1R inv ag 2.82µM
CC[C@@H](O)C(C[C@@H](C)N(C)C)(c1ccccc1)c1ccccc1	none (no result: HEK293 tox, PTHR1 agonist, GLP-1R inv ag)
c1ccc(CCc2ccc3n2Cc2cnnn2-c2ccccc2-3)cc1	GLP-1R inv ag 11µM
CC(C)NC(=O)N1Cc2cc(C(=O)NC3CCCCC3)nc(-c3cccc(-c4cccnc4)c3)c2[C@@H]1CCO	none
Nc1nc(F)nc2c1ncn2[C@@H]1O[C@H](CO)[C@@H](O)[C@H]1O	HEK293 tox inconclusive, GLP-1R inv ag 2µM
Cc1ccc(C)c(CN2CCC(CNC(=O)Nc3ccc(Br)cc3F)CC2)c1	HEK293 tox inconclusive, GLP-1R inv ag 7.1µM
CCOc1cccc(=NC2CCCCC2)c2c(C)n(C)c(C)c12	HEK293 tox inconclusive, GLP-1R inv ag 10µM
C[C@@H]1CN([C@H](C)CO)C(=O)c2c(c3ccccc3n2C)-c2ccccc2CO[C@@H]1CN(C)Cc1ccc(O)cc1	HEK293 tox inconclusive, GLP-1R inv ag inconclusive
CCCCOc1ccc(C(=O)NCC(=O)N2CCN(C/C=C/c3ccccc3)CC2)cc1	GLP-1R inv ag inconclusive
O=C(Nc1ccc(Cl)c(Cl)c1)Nc1ccc(Br)cc1F	HEK293 tox inconclusive, GLP-1R inv ag inconclusive

Assay outcomes deposited in PubChem by National Center for Advancing Translational Sciences (NCATS).
